Source: PubChem BioAssay (NCI)
This is part of a sample that, as a whole, favours compounds with a hit. Of some 83,000 tested, about 20% had one in any assay.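 Plates (96-well) were seeded with cells, treated with compound at one concentration, and incubated for 48 hours before percent growth was determined.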 Values without a mark were called inactive. Calls of active or inactive are those of the source. How the source made its calls: active means growth percent below 10; inactive means the rest.

Legend:
Assay in all cases: NCI-60 one-dose screen, 48 h (100 = growth as untreated, 0 = no growth, -100 = all killed)
Conditions in all cases: 10 µM unless noted
T-47D breast = tested on: T-47D breast
BT-549 breast = tested on: BT-549 breast
MDA-MB-435 melanoma = tested on: MDA-MB-435 melanoma
SW-620 colon = tested on: SW-620 colon
MCF7 breast = tested on: MCF7 breast
HCT-116 colon = tested on: HCT-116 colon
HCC-2998 colon = tested on: HCC-2998 colon
KM12 colon = tested on: KM12 colon

SMILES	growth (T-47D breast)	growth (BT-549 breast)	growth (MDA-MB-435 melanoma)	growth (SW-620 colon)	growth (MCF7 breast)	growth (HCT-116 colon)	growth (HCC-2998 colon)	growth (KM12 colon)
N#Cc1nc(-c2ccccc2)oc1S(=O)(=O)N1CCN(c2ccc(F)cc2)CC1	55.8%	59.7%	67.5%	32.9%	38.5%	52.8%	94%	81.9%
COc1ccc(C(=S)N2CCN(c3ccc(Cl)cc3)CC2)cc1	88.1%	95.4%	120%	106%	94%	96%	105%	101%
c1nc2ccc(-c3cc4ccc5[nH]ncc5c4c4c3CCCC4)cc2[nH]1	60.3%	34.1%	21.2%	39.4%	59%	7.07% (active)	75.5%	30.8%
COc1ccc(C(O)c2cc3c(N)c(C(=O)Nc4cccc(Cl)c4C)sc3nc2C)cc1 (configuration not stated)	30.5%	17.7%	-29.5% (active)	17.9%	17%	6.73% (active)	5.81% (active)	6.49% (active)
O=C1Nc2ccccc2/C1=C/c1cccn1C(=O)c1ccc(Cl)s1	-31.3% (active)	65%	89.8%	56.4%	12.3%	34.6%	54.4%	4.36% (active)
O=C(C1=Cc2cc3ccccc3n2Cc2cnnn21)c1ccc(O)cc1	44.9%	54.8%	-7.67% (active)	28.7%	34.3%	46.4%	83.8%	29.5%
COc1cc2nc3sc(C(=O)Nc4ccc(C(=O)OC(C)C)cc4)c(C(=O)Nc4ccc(Cl)cc4C)n3c(=O)c2cc1OC	46.5%	96.7%	76.5%	38.7%	52.2%	76.3%	20.5%	52.3%
FC(F)(F)c1ccc(Cn2cc(CSc3nc4ccccc4s3)nn2)cc1	90%	92.3%	101%	98.1%	92.8%	98.2%	104%	99%
Cc1ccc(S(=O)(=O)Oc2ccc3sc4cccc(NCCN(C)C)c4c(=O)c3c2)cc1	-69.8% (active)	-88.6% (active)	-96.3% (active)	-92.4% (active)	-86.7% (active)	-82.9% (active)	-96.7% (active)	-85% (active)
O=C1/C(=C/c2ccc(F)cc2)CN(C(=O)C(Cl)Cl)C/C1=C\c1ccc(F)cc1	-22.4% (active)	-80.1% (active)	-93.7% (active)	-73.1% (active)	-60.9% (active)	-92.8% (active)	-89.3% (active)	-66.3% (active)
CC1(C)CC2=C3C=C[C@@H]4[C@@]5(C)CCC(=O)C(C)(C)[C@@H]5CC[C@@]4(C)[C@]3(C)CC[C@@]2(C(=O)O)C[C@H]1O	20.3%	34.3%	27.1%	32.9%	14.7%	0.846% (active)	35.4%	27%
CNC(=O)c1cc(Oc2ccc3c(c2)sc2nc(-c4ccc(OC)cc4)cn23)ccn1	46.4%	52.4%	5.17% (active)	77.7%	12.9%	16%	17.4%	58.9%
N[C@H]1CCC[C@@H]1NCCCCN1C(=O)c2cccc3cc([N+](=O)[O-])cc(c23)C1=O	57.5%	68.3%	53.2%	26.7%	19.7%	9.25% (active)	51.9%	36.6%
CN1CCN(CCCOc2cccc3nc(Nc4ccc(F)c(F)c4)ccc23)CC1	19.4%	52.8%	-81.5% (active)	-90.3% (active)	-87.6% (active)	-41.2% (active)	-83.8% (active)	-77.3% (active)
O=C(N/N=C/c1cc(Cl)ccc1O)c1ccccc1Nc1ccnc(C(F)(F)F)c1	8.91% (active)	18.7%	35.2%	36.3%	20.6%	32.2%	81.3%	34.5%
COc1ccc2cc(-c3ccnc4c(N=Nc5ccc(Cl)cc5)c(N)nn34)ccc2c1	94.5%	99.9%	105%	101%	97.3%	99.7%	97.6%	103%
O=C(CSc1nnc(-c2cc(-c3ccccc3)nc3ccccc23)n1-c1ccccc1)Nc1ccc(C(=O)/C=C/c2ccc(Cl)cc2)cc1	73.8%	92.4%	96.5%	93.3%	78.5%	86.5%	100%	75.4%
COc1cc(/C=N/Nc2ccc(Br)cc2)cc(OC)c1OC	30.8%	95.1%	39.5%	46.8%	51%	60.8%	45.7%	16.3%
CCN(CC)CCCOc1ccc2ncnc(Nc3ccc(Oc4cccc(C(F)(F)F)c4)c(Cl)c3)c2c1	18.7%	81.4%	-85.7% (active)	-87% (active)	-45.2% (active)	-10.1% (active)	-85.4% (active)	-24.3% (active)
COc1ccc(/C=C/c2c(C(=O)/C=C/c3ccccc3)c(C)nc3ccccc23)cc1	12.9%	31.4%	-33% (active)	2% (active)	12.8%	-70.1% (active)	12.3%	3.01% (active)
CCN(CC)c1ccc(/C=N/NC(=O)Cc2ccc(Nc3ccnc(C(F)(F)F)c3)cc2)c(O)c1	27.6%	41.9%	23.9%	35.6%	20.9%	19.6%	26.9%	41%
CCOC(=O)c1ccccc1-c1c2ccc(=[N+](C)C)cc-2oc2cc(N(C)C)ccc12	6.72% (active)	-10.1% (active)	11.8%	15%	3.95% (active)	4.32% (active)	96.9%	7.32% (active)
C[C@@H]1O[C@@H](O[C@@H]2C[C@H](c3ccc4c(c3O)C(=O)C3=C(C4=O)[C@@]4(O)C(=O)C[C@](C)(O)C[C@@]4(O)C=C3)O[C@H](C)[C@H]2O)CC[C@@H]1O[C@H]1C[C@@H](O)[C@H](O)[C@@H](C)O1	78.7%	100%	106%	94.4%	86.4%	91.1%	103%	101%
CN(C)S(=O)(=O)Oc1ccc(-c2sc3cc(OS(=O)(=O)N(C)C)ccc3c2C(=O)c2ccc(OCCN3CCCCC3)cc2)cc1	44.8%	79.6%	78.6%	30.5%	26.4%	40.8%	89.2%	73.7%
NC1=Nc2cc(OCCCCN3Cc4ccccc4C3)c(OCC3CC3)cc2C12CCCC2	-46.9% (active)	82.2%	5.33% (active)	3.2% (active)	10.6%	11.3%	-58.2% (active)	46.5%
CC1C(/C=N/NC(N)=S)C(C#N)(C#N)C1(C#N)C#N (configuration not stated)	84.6%	110%	98.3%	95.8%	97.1%	105%	105%	97%
COC(=O)c1ccc(NC(=O)Nc2ccc(C(=O)OC)cc2)cc1	89%	99%	109%	112%	96.1%	95.3%	108%	113%
CCCCNc1nnc2n(Cc3ccccc3)c(=O)c3c4c(sc3n12)CCCC4	43.2%	56.3%	51.8%	23.3%	43.4%	27.2%	65%	49.8%
COc1ccc(-c2nc3c(N)c(CO)cnc3s2)cc1	89.2%	104%	92.9%	94.1%	91%	101%	85.8%	88.4%
